# Measurements from PubChem BioAssay.
# Results filed as inconclusive are left out. Activity calls are given as the source filed them. Unless noted, the limit is not given here; nearly all actives have AC50 up to about 26 µM.
# Legend:
# [1] = growth inhibition of DIPG glioma cells, dose response, cell-based, SU-DIPG-XVII, MIPE5.0, CellTiter-Glo, qHTS (AID 1347060); details: SU-DIPG-XVII viability, CellTiter-Glo ATP luminescence;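 as to AC50: cells exposed to compound for 48 hours before viability readout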
# [2] = growth inhibition of DIPG glioma cells, dose response, cell-based, JHH-DIPG-1, MIPE4.0, CellTiter-Glo, qHTS (AID 1347062; cut-off not given, nearly all actives have AC50 up to about 27 µM;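 as to AC50: cells exposed to compound for two days before readout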); details: JHH-DIPG-1 viability, CellTiter-Glo ATP luminescence
# [3] = growth inhibition of DIPG glioma cells, dose response, cell-based, SU-DIPG-IV, MIPE4.0, CellTiter-Glo, qHTS (AID 1347063; cut-off not given, nearly all actives have AC50 up to about 30 µM;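 also: compound exposure lasted 48 hours before the viability readout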); details: SU-DIPG-IV viability, CellTiter-Glo ATP luminescence
# [4] = growth inhibition of DIPG glioma cells, dose response, cell-based, SU-DIPG-XIII, MIPE5.0, CellTiter-Glo, qHTS (AID 1347064; cut-off not given, nearly all actives have AC50 up to about 23 µM;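 as to AC50: cells exposed to compound for 48 hours before the viability read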); details: SU-DIPG-XIII viability, CellTiter-Glo ATP luminescence
# [5] = viability loss in pontine glioma line – cell-based, SU-DIPG-XXV, MIPE5.0, CellTiter-Glo, qHTS, dose response (AID 1347065); details: CellTiter-Glo ATP luminescence;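 also: cells exposed to compound for 48 hours before ATP readout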
# [6] = SU-DIPG-VI glioma cell viability, MIPE4.0 library, CellTiter-Glo luminescence, qHTS (AID 1347066; cut-off not given, nearly all actives have AC50 up to about 30 µM;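 also: cells exposed to compound for 48 hours before readout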); details: CellTiter-Glo ATP luminescence
# [7] = JHH-DIPG-1 glioma cell viability, MIPE5.0 library, CellTiter-Glo luminescence, qHTS (AID 1347067); details: JHH-DIPG-1 glioma viability, CellTiter-Glo ATP luminescence;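 also: cells exposed to compound for 48 hours before readout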
# [8] = SU-DIPG-XXV glioma cell viability, MIPE5.0 library, qHTS (AID 1347068; cut-off not given, nearly all actives have IC50 up to about 30 µM;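 as to IC50: cells exposed to compound for 48 hours before viability readout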)
# [9] = sensitizers of A549 cells to miR-34 induction, primary screen, imaging, A549 dox-inducible miR-34, nuclei and caspase counts (AID 1347080;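 active = compounds whose cell count with miR-34 switched on is under 0.7 times the count with it off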); details: A549 miR-34 inducible, Hoechst nuclei count, 48 h
# [10] = survival rescue of mitochondrial mutant cells in low glucose, primary screen, MELAS cybrids, Rieske KO mouse fibroblasts, CellTiter-Glo (AID 1508586;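 active = mean z-score across replicates of 1.96 or higher in either the MELAS or the Rieske mutant cell line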;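 also: z relative to plate mean and SD of compound and empty wells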)
# [11] = modifiers of HSF1 nuclear foci, imaging, Selleck Cancer Library (AID 1347162; in the data active = plate-normalised HSF1 focus index below about 0.46); details: human cells, at 10 µM; SSMD: measured here: HSF1 foci SSMD mean; cell count: measured here: cell number; plate-normalised HSF1 focus index: stronger effect = lower value
# [12] = molecular target: NAD(+) hydrolase SARM1 (Homo sapiens) (UniProt Q6SZW1); experiment: SARM1 TIR NADase inhibitors, cell lysate, NAD-Glo luminescence (AID 1508614;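 active = compound whose remaining NAD level is above about 45 nM, limit read from the data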;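 also: higher remaining NAD means stronger inhibition of SARM1 NADase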); details: SAM-TIR HEK293T lysate NADase, at 1 µM, stronger effect = higher value
# Sequence of NAD(+) hydrolase SARM1 (Homo sapiens) (Q6SZW1 whole entry, looked up): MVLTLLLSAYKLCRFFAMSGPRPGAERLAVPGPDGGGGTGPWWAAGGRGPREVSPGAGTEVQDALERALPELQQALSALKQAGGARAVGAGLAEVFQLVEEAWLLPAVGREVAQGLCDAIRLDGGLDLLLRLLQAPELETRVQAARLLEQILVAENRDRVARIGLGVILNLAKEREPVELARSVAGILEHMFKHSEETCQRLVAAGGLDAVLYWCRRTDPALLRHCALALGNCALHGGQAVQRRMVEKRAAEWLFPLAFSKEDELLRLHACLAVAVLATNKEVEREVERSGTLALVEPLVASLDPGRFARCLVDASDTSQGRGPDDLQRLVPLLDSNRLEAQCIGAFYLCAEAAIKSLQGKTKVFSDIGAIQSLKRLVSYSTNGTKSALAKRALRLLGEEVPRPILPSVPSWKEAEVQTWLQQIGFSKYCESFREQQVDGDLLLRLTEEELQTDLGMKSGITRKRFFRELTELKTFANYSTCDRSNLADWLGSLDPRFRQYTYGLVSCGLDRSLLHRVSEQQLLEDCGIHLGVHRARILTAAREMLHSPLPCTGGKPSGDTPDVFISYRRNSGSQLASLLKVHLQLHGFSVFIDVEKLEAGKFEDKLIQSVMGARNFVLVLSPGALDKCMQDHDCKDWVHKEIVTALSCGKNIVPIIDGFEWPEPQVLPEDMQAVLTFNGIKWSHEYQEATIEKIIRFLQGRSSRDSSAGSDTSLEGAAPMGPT
# [13] = growth inhibition of DIPG glioma cells, dose response, cell-based, SU-DIPG-XIII, MIPE4.0, CellTiter-Glo, qHTS (AID 1347061; cut-off not given, nearly all actives have AC50 up to about 37 µM;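 also: cells exposed to compound for 48 hours before readout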); details: SU-DIPG-XIII viability, CellTiter-Glo ATP luminescence
# [14] = stronger effect = lower value, cell number ratio, induced over uninduced
# [15] = measured here: relative caspase fold change +Dox/-Dox
# [16] = measured here: total cells with miR-34 induction, stronger effect = lower value
# [17] = measured here: total cells without miR-34 induction
# [18] = MELAS cybrid survival, CellTiter-Glo 48 h, stronger effect = higher value
# [19] = Rieske KO mouse fibroblast survival, CellTiter-Glo 72 h
smiles,measurement,setting,value
O=S(=O)(F)Cc1ccccc1,outcome,[1],inactive
same,outcome,[2],inactive
same,outcome,[3],inactive
same,outcome,[4],inactive
same,outcome,[5],inactive
same,outcome,[6],inactive
same,outcome,[7],inactive
same,outcome,[8],inactive
same,fold change,[9]; [14],0.924 (inactive)
same,fold change,[9]; [15],0.551
same,cell count,[9]; [16],9940
same,cell count,[9]; [17],10800
same,z-score,[10]; [18],-0.358 (inactive)
same,z-score,[10]; [19],0.553
CN(C)c1cc2c(cc1Sc1nc3c(N)nccc3n1CCNCC(C)(C)C)OCO2,AC50,[1],590 nM (active)
same,AC50,[4],1320 nM (active)
same,AC50,[5],661 nM (active)
same,AC50,[7],1320 nM (active)
same,IC50,[8],2950 nM (active)
COc1ccc(N(C(=O)Oc2c(C)cccc2C)c2ccnc(Nc3ccc(N4CCN(C)CC4)cc3)n2)c(OC)c1,AC50,[1],10500 nM (active)
same,AC50,[4],14800 nM (active)
same,AC50,[5],10500 nM (active)
same,outcome,[6],inactive
same,AC50,[7],16600 nM (active)
same,IC50,[8],20900 nM (active)
same,fold change,[9]; [14],0.826 (inactive)
same,fold change,[9]; [15],0.474
same,cell count,[9]; [16],5990
same,cell count,[9]; [17],7250
same,z-score,[10]; [18],0.0994 (inactive)
same,z-score,[10]; [19],-1.32
CC1=C2C[C@H]3[C@@H](CC=C4C[C@@H](O)CC[C@@]43C)[C@@H]2CC[C@]12O[C@@H]1C[C@H](C)CN[C@H]1[C@H]2C,outcome,[1],inactive
same,outcome,[2],inactive
same,outcome,[3],inactive
same,outcome,[4],inactive
same,outcome,[5],inactive
same,outcome,[6],inactive
same,outcome,[7],inactive
same,outcome,[8],inactive
same,fold change,[9]; stronger effect = lower value,0.912 (inactive)
same,fold change,[9]; [15],0.801
same,cell count,[9]; [16],4470
same,cell count,[9]; [17],4900
same,SSMD,[11],2.32
same,cell count,[11],7300
same,plate-normalised HSF1 focus index,[11],1.08 (inactive)
Cn1c(/C=C/CO)c(CO)c2c1C(=O)C=C(N1CC1)C2=O,outcome,[1],inactive
same,outcome,[5],inactive
same,outcome,[8],inactive
CN1C(=O)[C@@H](NC(=O)[C@H](CCC(F)(F)F)[C@H](CCC(F)(F)F)C(N)=O)N=C(c2ccccc2)c2ccccc21,outcome,[1],inactive
same,outcome,[4],inactive
same,outcome,[5],inactive
same,outcome,[7],inactive
same,outcome,[8],inactive
C[C@]12CC[C@H]3[C@@H](CC[C@@]45O[C@@H]4C(O)=C(C#N)C[C@]35C)[C@@H]1CC[C@@H]2O,AC50,[1],29500 nM (active)
same,outcome,[2],inactive
same,AC50,[4],20900 nM (active)
same,AC50,[5],20900 nM (active)
same,outcome,[6],inactive
same,outcome,[8],inactive
same,remaining NAD,[12],10 nM (inactive)
c1cc2c(cc1[C@H]1OC[C@H]3[C@@H]1CO[C@@H]3c1ccc3c(c1)OCO3)OCO2,outcome,[2],inactive
same,outcome,[6],inactive
C[C@@]12OC(=O)[C@]1([C@@H](O)[C@@H]1C=CCCC1)NC(=O)[C@@H]2CCCl,AC50,[13],590 nM (active)
same,AC50,[2],41.8 nM (active)
same,AC50,[3],9.35 nM (active)
same,AC50,[4],14.8 nM (active)
same,AC50,[5],18.6 nM (active)
same,AC50,[6],23.5 nM (active)
same,AC50,[7],29.5 nM (active)
O=[N+]([O-])c1ncc[nH]1,outcome,[13],inactive
same,outcome,[2],inactive
same,outcome,[3],inactive
same,outcome,[6],inactive
same,fold change,[9]; stronger effect = lower value,0.87 (inactive)
same,fold change,[9]; [15],0.789
same,cell count,[9]; [16],7870
same,cell count,[9]; [17],9040
same,z-score,[10]; [18],-0.216 (inactive)
same,z-score,[10]; [19],0.743
CO[C@H]1CCC(O[C@H]2C[C@H]([C@]3(C)CC[C@]4(C[C@H](O)[C@@H](C)[C@@H]([C@@H](C)/C=C(\C)C(=O)[C@H](C)C[C@H](C)C(=O)O)O4)O3)O[C@]3(O[C@@H]([C@H]4O[C@@](O)(CO)[C@H](C)C[C@@H]4C)C[C@@H]3C)[C@@H]2C)O[C@@H]1C (some centres undefined),AC50,[13],3320 nM (active)
same,AC50,[2],1480 nM (active)
same,AC50,[4],1660 nM (active)
same,AC50,[5],742 nM (active)
same,AC50,[6],526 nM (active)
same,AC50,[7],742 nM (active)
same,IC50,[8],934 nM (active)
C=C[C@H]1CN2CCC1C[C@H]2[C@H](O)c1ccnc2ccccc12 (some centres undefined),AC50,[2],20900 nM (active)
same,outcome,[6],inactive
CCN(CC)C(=O)c1ccc(C2=CC3(CCNCC3)Oc3cccc(O)c32)cc1,outcome,[13],inactive
same,outcome,[3],inactive
same,outcome,[4],inactive
same,outcome,[6],inactive
same,outcome,[7],inactive
same,fold change,[9]; [14],0.925 (inactive)
same,fold change,[9]; [15],0.955
same,cell count,[9]; [16],8090
same,cell count,[9]; [17],8740
same,z-score,[10]; [18],-0.509 (inactive)
same,z-score,[10]; [19],0.582
O=C(NCC1CCOCC1)c1cnc(Nc2ccc(Cl)cc2Cl)nc1C(F)(F)F,outcome,[13],inactive
same,AC50,[2],18700 nM (active)
same,AC50,[3],10500 nM (active)
same,outcome,[4],inactive
same,outcome,[5],inactive
same,outcome,[6],inactive
same,outcome,[7],inactive
same,outcome,[8],inactive
same,fold change,[9]; [14],0.931 (inactive)
same,fold change,[9]; [15],1.15
same,cell count,[9]; [16],8190
same,cell count,[9]; [17],8790
same,z-score,[10]; [18],-0.266 (inactive)
same,z-score,[10]; [19],-0.797
